Compound activity deposited in PubChem BioAssay by several laboratories.
Sampled rows, rich in hits. Any-hit rate of the full collection: about 0.82%.
C-LANA FP: inhibitors of KSHV LANA C-terminal domain DNA binding. MBP-C-LANA/FAM-LBS DNA binding, fluorescence polarization. inhibition, % at 9 µM. actives 0.078% (n = 340,000);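 active = highest replicate inhibition at or above 60% at 9 µM, even if other replicates fall short; inactive = all replicates below 60% inhibition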;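 note: 0% = neutral control wells and 100% = 4 µM acridine orange control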
Keap1 Nrf2 FP: Keap1-Nrf2 (human) interaction inhibition. inhibition, % at 9.4 µM. Keap1 Kelch-Nrf2 peptide fluorescence polarization, 1536-well. actives 0.15% (n = 340,000). AID 504523; in the data active = inhibition above about 12%;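 note: human Keap1 Kelch domain with fluorescein labeled Nrf2 9mer peptide probe; 0% = neutral control wells and 100% = peptide positive control; higher means more block of Keap1 binding to Nrf2 peptide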
Target sequence (Q14145 whole entry, looked up, the tested form may be a part): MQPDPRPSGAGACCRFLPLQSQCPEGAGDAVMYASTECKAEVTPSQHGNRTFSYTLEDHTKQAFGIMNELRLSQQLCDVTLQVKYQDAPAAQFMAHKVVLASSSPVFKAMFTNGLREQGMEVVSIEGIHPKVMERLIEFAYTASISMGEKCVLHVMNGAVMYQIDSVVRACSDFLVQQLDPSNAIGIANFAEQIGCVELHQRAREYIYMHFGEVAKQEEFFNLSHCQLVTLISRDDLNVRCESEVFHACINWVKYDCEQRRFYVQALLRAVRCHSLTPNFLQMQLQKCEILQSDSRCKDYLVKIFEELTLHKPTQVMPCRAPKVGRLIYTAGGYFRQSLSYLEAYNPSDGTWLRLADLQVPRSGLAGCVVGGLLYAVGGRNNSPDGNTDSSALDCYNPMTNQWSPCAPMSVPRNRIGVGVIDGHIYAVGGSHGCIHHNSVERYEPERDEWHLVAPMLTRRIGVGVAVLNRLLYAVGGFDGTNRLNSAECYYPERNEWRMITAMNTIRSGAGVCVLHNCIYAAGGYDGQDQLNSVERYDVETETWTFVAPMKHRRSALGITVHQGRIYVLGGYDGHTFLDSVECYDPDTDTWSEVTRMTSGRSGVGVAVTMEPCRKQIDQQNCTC
RTF Ca sens inh: cardiac RTF calcium desensitization. P19429+P45379. IANBD-labeled cardiac RTF, Ca2+ fluorescence. inhibition, % at 7.15 µM. actives 0.12% (n = 340,000). AID 493244;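 active = inhibition above the mean inhibition of all tested compounds plus 3 SD, cut at about 17% in these data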;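 note: assay run at fixed EC70 calcium of 1.6 mM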
cardiac RTF act: cardiac RTF calcium sensitization | P19429+P45379 | IANBD-labeled TnC RTF fluorescence at EC20 calcium; 0% EC20 calcium, 100% full calcium | activation, % at 7.2 µM | actives 0.24% (n = 340,000);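 active = activation above the mean over all tested compounds plus 3 SD, cut at about 30% in these data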;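 note: rise in fluorescence read as greater calcium sensitivity of cardiac thin filaments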
E coli Lon inh: inhibitors of E. coli Lon protease; purified E. coli Lon protease, fluorescence polarization; inhibition, % at 7.94 µM; actives 0.42% (n = 360,000); AID 602123; in the data active = inhibition above about 13%, passing the limit was not always enough;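 note: 0% = enzyme with probe and DMSO and 100% = no enzyme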
E coli Lon conf: E. coli Lon inhibition confirmation. shares compounds with E coli Lon inh. purified E. coli Lon, fluorescence polarization. inhibition, % at 7.94 µM. actives 31% (n = 1,400); in the data active = inhibition above about 16%;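 note: 0% = enzyme with probe and DMSO and 100% = no enzyme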
Active calls of the source: *; i = inactive; . = not tested or not shown; + = active, no number.

SMILES | C-LANA FP | Keap1 Nrf2 FP | RTF Ca sens inh | cardiac RTF act | E coli Lon inh | E coli Lon conf
COc1ccc(-c2nnc(SCC(=O)N3CCOCC3)o2)cc1OC | 1 | 0 | 2 | 7 | 14* | 2
N=C1CCC(=N)c2c1c(O)c1ccccc1c2O | 21 | 1 | -1 | 1 | 29* | 44*
O=C1CC(c2ccco2)CC2=C1C=Nc1ccccc1N2 (stereo unspecified) | 1 | -1 | -18 | -4 | 4 | .
Cc1ccc(S(=O)(=O)N2CN(Cc3ccco3)c3nc4ccccc4nc32)cc1 | 2 | -8 | -1 | 4 | 3 | .
Cc1cc(C)n2nc3nc4c(cc3c2n1)CCCC4 | 2 | -2 | -53 | 31* | 56* | 13
CC(NS(=O)(=O)c1ccccc1)C1CC2CCC1C2 (stereo unspecified) | 0 | -2 | 2 | 3 | 23* | -2
COc1ccccc1-c1cccc(-c2nc(C(=O)N3CCCCC3)cc3c2[C@@H](CCO)N(S(=O)C(C)(C)C)C3)c1 (stereo partly specified) | . | . | . | . | -3 | .
Cn1cc(Cc2ccc(C(=O)N3CCOCC3)cn2)c2ccccc21 | . | . | . | . | 3 | .
CC1(C(=O)Nc2ccc3[nH]ncc3c2)CCN1C(=O)Cc1ccc(-c2ccccc2)cc1 (stereo unspecified) | . | . | . | . | -2 | .
CC(=O)c1ccc(Nc2nc(C(N)CCc3ccccc3)cs2)cc1 (stereo unspecified) | . | . | . | . | -9 | .
C[C@@H]1CN([C@H](C)CO)C(=O)c2c(c3ccccc3n2C)-c2ccccc2CO[C@H]1CN(C)Cc1ccccc1 | . | . | . | . | 17* | -8
CCCN1CCN(CCCNC(=O)CCCn2nc(C)c3sc4ccccc4c3c2=O)CC1 | -3 | 0 | 0 | -4 | -4 | .
Cc1cc2cc(CNC(=O)c3cccc([N+](=O)[O-])c3)ccc2[nH]1 | 0 | -6 | -11 | 11 | 24* | -10
CCN(C(=O)COC(=O)c1ccccc1Cc1ccccc1)C1CCS(=O)(=O)C1 (stereo unspecified) | . | . | -1 | 2 | -2 | .
CC(C)C[C@H]1CN(CCCC[C@H]2CNC(=O)C(=O)N2CCc2ccc(O)cc2)C(=O)C(=O)N1Cc1ccccc1 | . | . | . | . | 9 | .
O=C(N/N=C/c1cc2c3c(c1O)CCCN3CCC2)c1ccccc1O | 4 | -6 | 2 | 8 | 67* | 104*
CC(C)C1C(=O)N(Cc2cn(CC3CCCCC3)nn2)CCS(=O)(=O)N1Cc1ccc(-c2cccc(CO)c2)cc1 (stereo unspecified) | . | . | . | . | -2 | .
CN(C(=O)COC(=O)c1cc2c(s1)CCCCC2)c1ccccc1 | -3 | -2 | 5 | -8 | 30* | 2
COc1ccc(O)c(C(=O)c2cnn(-c3ccccn3)c2)c1 | 0 | 5 | -2 | 2 | 84* | -13
CC(NC(=O)NC(=O)c1cccc([N+](=O)[O-])c1)C1CC1 (stereo unspecified) | 1 | -4 | -6 | 0 | 7 | .
O=C(c1ccc(Cl)cc1)N1CCC2CC1c1cc(-c3ccccc3)ccc12 (stereo unspecified) | 1 | -2 | -10 | 2 | 16* | 4
COc1ccc(S(=O)(=O)NCc2ccc3c(c2)cc(C)n3C)cc1 | 1 | 0 | -6 | 6 | 15* | 10
CCOc1ccccc1Nc1nnc(SCC(=O)N(C)C2CCS(=O)(=O)C2)s1 (stereo unspecified) | -1 | -3 | 7 | -5 | 3 | .
CCOCCn1cnc2sc(C(=O)NCC(=O)OCC)c(C)c2c1=O | 3 | -1 | -4 | 0 | 15* | -4
OCCOCCN1CCN(C2=Nc3ccccc3Sc3ccccc32)CC1 | 0 | i | i | i | -2 | .
SMILES | C-LANA FP | Keap1 Nrf2 FP | RTF Ca sens inh | cardiac RTF act | E coli Lon inh | E coli Lon conf
Cc1ccc(S(=O)(=O)N(C)C[C@H]2OCCCC[C@@H](C)Oc3ccc(NC(=O)Cc4ccccc4)cc3C(=O)N([C@H](C)CO)C[C@@H]2C)cc1 | . | . | . | . | 5 | .
CC/C(=C\C(=O)c1ccncc1)Nc1ccc(O)cc1 | 0 | -1 | -2 | 1 | 26* | -4
CCc1nc2ccc(C(=O)N(C)C(C)C)cn2c1N(CC)Cc1cccc(Br)c1 | . | . | . | . | -5 | .
CC1(C)CC(=O)C=C(NNC(=O)c2cccnc2)C1 | . | . | . | . | 31 | .
O=Cc1c(N2CCN(CCO)CC2)nc2ccccn2c1=O | 8 | 1 | -6 | 4 | 41* | -5
CCCNC(=O)c1cc2c(c(-c3cccc(-c4ccccc4F)c3)n1)[C@@H](CCO)N(C(=O)CC1CC1)C2 | . | . | . | . | 1 | .
COc1ncnc2c1NC1=C(S2)C(=NCCC(=O)O)CC(C)(C)C1 | 23 | -1 | -29 | 28 | 65* | 154*
COC1=CC(=NCl)C=CC1=NCl | . | . | . | . | 45* | 39*
COc1cc(/C=N/NC(=O)COc2ccc(-n3cnnn3)cc2)ccc1OCC(N)=O | 1 | -4 | 0 | 0 | 22* | -3
O=C(COc1ccc(F)cc1)Nc1nc(-c2ccccn2)cs1 | 0 | 2 | -6 | -1 | 19* | -10
COC1OC(O)C(NC(=O)C(F)(F)F)CC1O (stereo unspecified) | -1 | 2 | 6 | 1 | -6 | .
CCOCc1nc(N)nc(N)c1-c1cccc(Cl)c1 | . | . | . | . | -1 | .
Cc1ccc(-c2csc(C(O)c3ccc(F)c(F)c3)n2)cc1C (stereo unspecified) | . | . | . | . | 7 | .
CN1CCc2c(sc3c2C(=O)NC(c2ccccc2)N3)C1 (stereo unspecified) | 7 | -4 | -18 | 12 | -64 | .
CC(=O)N/N=C/c1cc(C(C)(C)C)cc(/C=N/NC(C)=O)c1O | 8 | 8 | . | . | 41* | 75*
Cc1cccc(C)c1-n1nnnc1C(c1ccnc2ccccc12)N1CCN(C(=O)OCc2ccccc2)CC1 (stereo unspecified) | . | . | . | . | 0 | .
OC(CN1CCCCC1)c1ccc2c3c(cccc13)CC2 (stereo unspecified) | 3 | 1 | 0 | -1 | 70* | 3
CCc1cc(C(=O)Nc2ccc(OC)nc2)sc1C | 20 | 8 | -24 | 17 | 50* | 5
COC(=O)[C@]12CCCCC=C1N(Cc1ccc(Cl)cc1Cl)C(=O)[C@H](CC(=O)N1CCN(C(=O)c3ccco3)CC1)C2 | . | . | . | . | 6 | .
CCOc1ccc(Cl)cc1-c1cc(C(=O)NCc2cccc(C(F)(F)F)c2)[nH]n1 | . | . | . | . | -6 | .
CC1CCCCN1C(=O)Cn1nnc(-c2cccnc2)n1 (stereo unspecified) | 6 | 1 | -13 | 16 | 26* | 0
O=C(CCCN1C(=O)/C(=C\c2cccs2)SC1=S)Nc1ccc(O)cc1C(=O)O | 0 | -7 | -3 | -2 | -20 | .
